Measurements taken from PubChem BioAssay (NCATS).
Records with an inconclusive call do not appear. Unmarked numbers belong to inactive results. The source made the active and inactive calls. Calls follow the shape of the dose curve; as a rule, active = well fitted inhibition curve with a large enough effect; inconclusive = small, poorly fitted or top-dose-only effect; inactive = flat fitted curve, though single readings scatter.

Legend:
HaCat [1] = experiment: Cytotoxic Profiling of Annotated Libraries Using Quantitative High-Throughput Screening (AID 1296008); details: Five cell lines viability, CellTiter-Glo ATP luminescence, 48-72 h; max response: hits give low values; also: potency is read from the fitted curve at half-maximal effect; as to max response: % is scaled to controls: 0 for no effect and ±100 for the full control effect
Outline: (§1)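 Cells exposed to compounds for 48 or 72 hr at 37 degrees Celsius. Viability read as ATP-coupled luminescence with CellTiter-Glo after 10 min at room temperature.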

KB-3-1 = experiment: as above; details: Five cell lines viability, CellTiter-Glo ATP luminescence, 48-72 h; max response: hits give low values
Outline: as §1

NIH3T3 = experiment: as above; details: Five cell lines viability, CellTiter-Glo ATP luminescence, 48-72 h; max response: hits give low values
Outline: as §1

HACAT [2] = experiment: qHTS assay to identify novel small-molecules to repurpose for Merkel cell carcinoma treatment (AID 1296009); details: MCC and control cell lines, CellTiter-Glo viability, 72 h; at 44.8 µM (top of the series) unless noted
Outline: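 Cells were incubated with compound for 72 hr at 37 degree celsius before CellTiter-Glo addition. Luminescence was normalized with no-cell wells as full cytotoxicity and DMSO as baseline.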
Also: nearly all actives have a fitted effect of over 60% in size.

SMILES: COc1c(C(O)CC(C)C)ccc2c1C(=O)OCc1cc(C)cc(O)c1O2 (centres undefined)
- max response (HaCat [1]): 0.403%
- max response (KB-3-1): -22.7%
- max response (NIH3T3): -2.04%

SMILES: C=C1/C(=C/C=C2\CCC[C@]3(C)[C@@H]([C@@H](C)OCCC(O)(CC)CC)CC[C@@H]23)C[C@@H](O)C[C@@H]1O
- max response (HaCat [1]): -5.69%
- max response (KB-3-1): -12.7%
- max response (NIH3T3): -34.7%

SMILES: COc1nc2ccc(Br)cc2cc1[C@@H](c1ccccc1)[C@@](O)(CCN(C)C)c1cccc2ccccc12
- max response (HaCat [1]): -2.21%
- max response (KB-3-1): -1.57%
- Potency (NIH3T3): 18.4 µM (active)

SMILES: COc1cc2ncnc(Nc3ccc(O)c(Br)c3)c2cc1OC
- Potency (HaCat [1]): 3.66 µM (active)
- max response (KB-3-1): 0.483%
- Potency (NIH3T3): 11.6 µM (active)

SMILES: O=c1cc(N2CCN(c3cccc(C(F)(F)F)c3)CC2)[nH]c(=O)n1C1CCCCC1
- max response (HaCat [1]): -21.7%
- outcome (KB-3-1): inactive
- max response (NIH3T3): -29.2%

SMILES: CN1CCN(S(=O)(=O)c2ccc(-c3cnc(N)c(C(=O)Nc4cccnc4)n3)cc2)CC1
- max response (HaCat [1]): -21.1%
- max response (KB-3-1): 3.5%
- Potency (NIH3T3): 0.632 µM (active)

SMILES: NS(=O)(=O)Nc1ncnc(OCCOc2ncc(Br)cn2)c1-c1ccc(Br)cc1
- max response (HaCat [1]): -23.8%
- max response (KB-3-1): 6.63%
- max response (NIH3T3): -5.35%

SMILES: COC1CCN(C(=O)c2cc(Cc3n[nH]c(=O)c4ccccc34)ccc2F)CC1
- max response (HaCat [1]): 1.07%
- max response (KB-3-1): -17.5%
- max response (NIH3T3): -21.2%

SMILES: CC1CCC(=O)CC(SCC(O)C(=O)O)CCC(=O)O1 (centres undefined)
- max response (HaCat [1]): -8.22%
- max response (KB-3-1): -25.6%
- max response (NIH3T3): -15.1%

SMILES: C=C1[C@@H](OC(C)=O)CC[C@@]2(C)[C@@H](OC(C)=O)[C@H](OC(C)=O)C3=C(C)C[C@H](OC(=O)C(C)CC)[C@@H]([C@@H](OC(C)=O)[C@H]12)C3(C)C (some centres undefined)
- Potency (HaCat [1]): 1.93 µM (active)
- Potency (KB-3-1): 2.43 µM (active)
- Potency (NIH3T3): 5.44 µM (active)

SMILES: Cn1c(CO)c(-c2ccccc2)c2cc([N+](=O)[O-])ccc21
- max response (HaCat [1]): -23.7%
- max response (KB-3-1): -20.1%
- max response (NIH3T3): -3.34%

SMILES: NC(N)=N/N=C/c1ccccc1Cl
- max response (HaCat [1]): -18.8%
- max response (KB-3-1): -14.8%
- max response (NIH3T3): -25.1%

SMILES: NC(=O)C1=CC2C3C=CC2C(OC3=O)O1 (centres undefined)
- max response (HaCat [1]): -28.3%
- max response (KB-3-1): 5.92%
- max response (NIH3T3): 3.24%

SMILES: Cc1cc2sc(NC(=O)Cc3ccccc3)nc2cc1Cl
- max response (HaCat [1]): -26.8%
- max response (KB-3-1): 3.53%
- max response (NIH3T3): 0.0198%

SMILES: C=C1C(=O)OC2CC3(C)C(O)C(=O)C=C(C)C3CC12 (centres undefined)
- max response (HaCat [1]): 0.297%
- outcome (KB-3-1): inactive
- max response (NIH3T3): -22.8%

SMILES: CCNc1nc(Nc2cc(F)c(C(=O)N3CCOCC3)cc2OC)ncc1C(F)(F)F
- max response (HaCat [1]): 1.43%
- max response (KB-3-1): -21.3%
- max response (NIH3T3): -2.73%

SMILES: O=C(NCc1ccccc1)c1ccc2c(=O)n(-c3cccc(C(F)(F)F)c3)c(=S)[nH]c2c1
- max response (HaCat [1]): -51.3%
- max response (KB-3-1): -9.36%
- max response (NIH3T3): -30.9%

SMILES: CCOc1ccc(-n2c(C(C)N(Cc3cccnc3)C(=O)Cc3ccc(F)c(C(F)(F)F)c3)nc3ncccc3c2=O)cc1 (centres undefined)
- max response (HaCat [1]): -10.9%
- outcome (KB-3-1): inactive
- max response (NIH3T3): 2.59%

SMILES: C=CC(=O)N1CCCN(c2cc(NCCC(=O)O)nc(-c3ccccn3)n2)CC1
- outcome (HaCat [1]): inactive
- max response (KB-3-1): -3.55%
- max response (NIH3T3): -29.3%
- outcome (HACAT [2]): inactive

SMILES: CC(=O)OC1CC2(C)C(CCC(C)C23Cc2c(O)cc(CO)c(C=O)c2O3)C(C)(C)C1O (centres undefined)
- outcome (HaCat [1]): inactive
- max response (KB-3-1): 1.75%
- max response (NIH3T3): 1.46%
- outcome (HACAT [2]): inactive [at 17.4 µM]

SMILES: C=CCc1ccc(OC(C)Cc2ccc(OC)c(OC)c2)c(OC)c1 (centres undefined)
- outcome (HaCat [1]): inactive
- max response (KB-3-1): -25.6%
- max response (NIH3T3): -6.99%
- outcome (HACAT [2]): inactive

SMILES: COc1ccc(C2=NC(c3ccc(Cl)cc3)C(c3ccc(Cl)cc3)N2C(=O)N2CCNC(=O)C2)c(OC(C)C)c1 (centres undefined)
- outcome (HaCat [1]): inactive
- outcome (KB-3-1): inactive
- outcome (HACAT [2]): inactive

SMILES: O=C(CCl)Nc1cccc(NC2=NS(=O)(=O)c3ccccc32)c1
- outcome (HaCat [1]): inactive
- Potency (KB-3-1): 14.6 µM (active)
- outcome (HACAT [2]): inactive

SMILES: O=C(Nc1ncc([N+](=O)[O-])s1)c1ccccc1O
- outcome (HaCat [1]): inactive
- Potency (KB-3-1): 8.2 µM (active)
- outcome (NIH3T3): inactive
- outcome (HACAT [2]): inactive

SMILES: O=C(Nc1ccc(C(F)(F)F)cn1)N1CCN(c2ncccc2C(F)(F)F)CC1
- outcome (HaCat [1]): inactive
- max response (KB-3-1): -14.9%
- max response (NIH3T3): -8.79%
- outcome (HACAT [2]): inactive

SMILES: Cc1ccnc(NC(=O)C(C)c2cccc(C(=O)c3ccccc3)c2)c1 (centres undefined)
- outcome (HaCat [1]): inactive
- max response (KB-3-1): -17.5%
- max response (NIH3T3): -5.36%
- outcome (HACAT [2]): inactive
